The supplement of paper PMC13380429
Values without a mark were called inactive.

System: Vero E6 infected with SARS-CoV-2
Assay: inhibition of SARS-CoV-2 cytopathic effect; higher = more antiviral protection, active = above 15
Conditions: 48 h

SMILES	inhibition of SARS-CoV-2 cytopathic effect (1 nM) [%]	inhibition of SARS-CoV-2 cytopathic effect (8.33 nM) [%]	inhibition of SARS-CoV-2 cytopathic effect (100 nM) [%]	inhibition of SARS-CoV-2 cytopathic effect (833.33 nM) [%]	inhibition of SARS-CoV-2 cytopathic effect (10000 nM)
N=C(N)NN=C1C=CC(=NNC(N)=S)C=C1 [ambazone]	1.75	1.52	1.46	1.18	-0.05%
Cc1ccc2c(c1)[C@H]1CN(C)CC[C@H]1N2 [stobadine]	1.95	2.65	1.27	1.23	-0.96%
O=[N+]([O-])c1cc(O)c(O)c([N+](=O)[O-])c1	-0.65	-3.05	-3.12	1.93	-3.2%
COc1ccc2cc([C@H](C)C(=O)O)ccc2c1 [naproxen]	3.38	3.96	1.16	-1.2	0.68%
CN(C)CCC=C1c2ccccc2CCc2ccccc21 [amitriptyline]	-2.51	-0.51	5.58	1.84	-2.45%
COc1cc(-c2cc(-c3cccc(O)c3)cnc2N)cc(OC)c1OC	-0.86	-1.83	-1.83	1.55	2.09%
CC(C)[N+](C)(CCC(C(N)=O)(c1ccccc1)c1ccccc1)C(C)C [isopropamide-iodide]	1.15	1.26	2.29	1.52	1.2%
CC(=O)OCC1=C(C(=O)O)N2C(=O)[C@@H](N)[C@H]2SC1 [7-aminocephalosporanic-acid]	-5.97	-2.34	-5.2	-0.34	3.59%
O[C@@H](CN1CCNCC1)Cn1c2ccc(Br)cc2c2cc(Br)ccc21 [BAX-channel-blocker]	10.2	4.29	2.27	2.49	-21.9%
O=C1NC(=O)/C(=C/c2ccc3nccc(-c4ccncc4)c3c2)S1	-0.58	-1.8	1.55	2.78	-1.1%
Oc1ccc2c3c1O[C@H]1c4c(c5ccccc5n4Cc4ccccc4)C[C@@]4(O)[C@@H](C2)N(CC2CC2)CC[C@]314 [N-benzylnaltrindole]	0.62	0.67	2.73	-0.06	34% (active)
Cc1sc(C)c2c1CCC=C2c1c[nH]cn1	-1.05	-1.35	-1.5	-2.81	-2.28%
CCCn1cnc2c1c(=O)n(CCCCC(C)=O)c(=O)n2C [propentofylline]	0.84	2.46	1.32	2.05	0.29%
COc1c(-c2ccc3cc(NS(C)(=O)=O)ccc3c2)cc(-n2ccc(=O)[nH]c2=O)cc1C(C)(C)C [dasabuvir]	1.02	-0.41	0.27	1.41	2.61%
COc1cc2c(cc1OC)-c1c(C)c3ccc(OC)c(OC)c3c[n+]1CC2 [dehydrocorydaline]	-0.53	0.34	-1	-1.37	0.05%
Cn1c(=O)c2c(ncn2CCO)n(C)c1=O [etofylline]	0.6	0.32	-0.66	-1.82	-1.01%
CCCCCCOc1cc2c(cc1N(C)c1ncc(C(=O)O)cn1)C(C)(C)CCC2(C)C	-1.61	3.1	3.71	4.08	5.06%
S=C(S)N1CCCC1 [pyrrolidine-dithiocarbamate]	2.71	4.55	4.28	12.7	24.8% (active)
C[C@@H]1C[C@H]2[C@@H]3C[C@H](F)C4=CC(=O)C=C[C@]4(C)[C@@]3(F)[C@@H](O)C[C@]2(C)[C@@]1(O)C(=O)COC(=O)C(C)(C)C [flumethasone-pivalate]	-0.06	-2.13	-1.68	-1.81	6.04%
